tim23-1 inh = inhibits growth of tim23-1 mutant yeast. AID 463212. S. cerevisiae tim23-1 growth, BacTiter-Glo luminescence, 24 h. inhibition, % at 20 µM. 330,000 compounds, 1.3% hits;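 active = growth inhibition of the mutant yeast at or above 50%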;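 note: temperature-sensitive mutant grown at 25 °C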
TIM10 inh = TIM10 yeast growth inhibition; 330,000 compounds, 1.4% hits; inhibition, % at 10 µM; S. cerevisiae TIM10 strain growth, BacTiter-Glo luminescence, 24 h;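 active = inhibition of 40% or more at the single tested concentration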;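 note: wild-type TIM10 isogenic control strain grown at permissive 25 °C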
SKKanGAS inh = inhibitors of SKKanGAS S. pyogenes growth in kanamycin (SK-promoter or general growth effect); BacTiter-Glo, 6 h; inhibition, % at 7.5 µM; 300,000 compounds, 1.3% hits; AID 1662;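 active = mean replicate score, as percent of positive control median, at least 50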;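 note: strain carries kanamycin resistance gene driven by streptokinase promoter and grows in 40 µg/ml kanamycin; loss of luminescence reflects streptokinase promoter inhibition or plain growth inhibition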
tim10-1 inh = tim10-1 yeast growth inhibition; S. cerevisiae tim10-1 ts strain growth, BacTiter-Glo, 24 h; 330,000 compounds, 2.2% hits; inhibition, % at 20 µM;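 active = inhibition of at least 40%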;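 note: mutant grown at 25 °C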
NLRP3 yeast inh = blocks the NALP3 inflammasome reconstituted in yeast | Yeast reconstituted NLRP3/ASC/caspase-1, beta-gal luminescence, 24 h | 330,000 compounds, 0.39% hits | inhibition, % at 10 µM | AID 2825;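 active = inhibition of 50% or more; inactive = inhibition below 50%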
tim10-1 confirm = tim10-1 yeast growth inhibition, confirmed; inhibition, % at 20 µM; S. cerevisiae tim10-1 ts strain growth, BacTiter-Glo, 24 h; 7,400 compounds, 56% hits; shares compounds with tim10-1 inh;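 active = inhibition of yeast growth at or above a set limit in either of two repeat tests at 20 µM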;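 note: tim10-1 mutant grown at permissive 25 °C to find synthetic lethal compounds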
Large screens that a line does not name were inactive (follow-up assays come after a bar, where shown). In the library only some 4.6% were active in any assay of this set; here they are far more common.

Cc1ccc(OCC(=O)Nc2ccc(NC(=O)c3ccco3)cc2)c(C)c1	none
COc1ccc(S(=O)(=O)Cc2ccc(C(=O)N3CCN(c4cc(C)ccc4C)CC3)o2)cc1	tim10-1 inh 45 | tim10-1 confirm inactive
COc1ccc(N2CCC(CNC(=S)Nc3cccc(OC)c3)C2)cc1 (configuration not stated)	none
O=C(Nc1ccc(Cl)cc1)c1nc[nH]c1C(=O)NCCCCNC(=O)c1[nH]cnc1C(=O)Nc1ccc(Cl)cc1	none (no result: SKKanGAS inh)
COc1ccccc1N1CCN(C(=O)C(C)CS(=O)(=O)c2ccc3c(c2)NC(=O)CS3)CC1 (configuration not stated)	none
CCN(CC)CCCCN1c2ccccc2Sc2ccccc21	tim10-1 inh 41 | tim10-1 confirm inactive
Cc1ccc(NC(=O)COC(=O)C2(CC(=O)NC(C)C)CCCC2)cc1C	none (no result: SKKanGAS inh)
OCCN1CCN(CC/C=C2/c3ccccc3CSc3ccccc32)CC1	none
CCCCn1nnnc1SCC(=O)c1cc(Cl)ccc1OC	tim10-1 inh 52 | tim10-1 confirm 33
COc1ccc(CCNS(=O)(=O)c2ccc(OC)cc2)cc1	tim10-1 inh 44 | tim10-1 confirm inactive
N/C(=N\OC(=O)C12CC3CC(CC(C3)C1)C2)c1ccncc1	tim10-1 inh 45 | tim10-1 confirm inactive
CN(CC1CCCO1)S(=O)(=O)c1ccc(C(=O)Nc2ccccc2F)cc1 (configuration not stated)	SKKanGAS inh inconclusive
Cc1ccccc1Nc1nc(N)nc(CSc2nc3ccccc3s2)n1	none
CCC(C)NC(=O)CSc1nnc(-c2cc(OC)c(OC)c(OC)c2)c(-c2cc(OC)c(OC)c(OC)c2)n1 (configuration not stated)	none
Cc1ccc(C)c(OCCC(=O)N2CCN(S(=O)(=O)c3cc(C)ccc3C)CC2)c1	none
C[C@H]1C=CC(=O)O[C@H]1c1ccccc1	tim10-1 inh 48 | tim10-1 confirm 52
N/C(=N\OC(=O)CCC1CCCCC1)c1cccnc1	tim10-1 inh 46.2 | tim10-1 confirm 37.8
CCc1ccccc1OCC(=O)Nc1nc(-c2cccnc2)cs1	SKKanGAS inh 101.6 | tim10-1 confirm inactive
O=C(CSC1=NS(=O)(=O)c2ccccc2N1)Nc1cccc(F)c1	none (no result: SKKanGAS inh)
CN(C(=O)Cn1nnc2ccccc2c1=O)C1CCCCC1	none
CC(=O)Nc1ccc(Nc2nc(-c3ccccc3)nc3ccccc23)cc1	tim10-1 inh 48 | tim10-1 confirm 34
O=C(OCCOc1cccc(Cl)c1)C1CCN(S(=O)(=O)c2ccccc2)CC1	tim10-1 inh 44 | tim10-1 confirm inactive
Cc1ccnc(Sc2ccc([N+](=O)[O-])cc2[N+](=O)[O-])n1	tim10-1 inh 59 | tim10-1 confirm 53
CN(C)S(=O)(=O)N1CCN(c2cc(Cl)ccc2Cl)CC1	tim10-1 inh 43 | tim10-1 confirm inactive
COc1ccc(N2C(=O)NC(NC(=O)c3cccnc3)(C(F)(F)F)C2=O)cc1 (configuration not stated)	none
CC(=O)[C@H]1[C@H](c2cccc(Cl)c2)C(C#N)(C#N)[C@@H]2c3ccccc3C=CN21	tim10-1 inh 48 (no result: SKKanGAS inh) | tim10-1 confirm inactive
Cc1cccc(NC(=O)c2ccc([N+](=O)[O-])s2)n1	tim10-1 inh 60.8 | tim10-1 confirm 57.7
O=C(CSc1nnc(COc2ccccc2)n1-c1ccccc1)c1ccccc1	tim10-1 inh 40 | tim10-1 confirm inactive
Cc1nc(N2CCCCC2)c2c(C)c(C(=O)Nc3ccc4c(c3)OCCO4)sc2n1	tim10-1 inh 46 | tim10-1 confirm 31
O=C(Cc1ccccc1)N/N=C/c1cc(Br)c(Br)o1	none
Cc1ccc(OCCn2cnc3cc([N+](=O)[O-])ccc3c2=O)cc1	tim10-1 inh 46 | tim10-1 confirm inactive
COc1ccccc1C(CCNCc1ccccc1)c1ccc(OC(C)C)cc1 (configuration not stated)	tim10-1 inh 41 | tim10-1 confirm 31
Cc1sc2nc(SCc3nc4ccccc4[nH]3)n(Cc3ccco3)c(=O)c2c1C	tim10-1 inh 52 | tim10-1 confirm 35
O=C1CCSc2ccc(Cl)cc2N1Cc1ccc(Cl)cc1	SKKanGAS inh 53, tim10-1 inh 45 | tim10-1 confirm inactive
CC(C)=CCC1=C(OCC(=O)O)C(=O)c2ccccc2C1=O	tim10-1 inh 51.5 | tim10-1 confirm 43.6
CCC[C@@H]1CCCO[C@@](C(=O)NCCN2CCOCC2)(C(F)(F)F)C1	none
COc1ccc(/C=C/C(=O)CC(O)(c2ccccc2)C(F)(F)F)cc1 (configuration not stated)	tim10-1 inh 47 | tim10-1 confirm 36
Cc1ccc(CNc2nc(-c3cccnc3)nc3ccccc23)cc1	none
O=C(COc1ccccc1/C=C1\SC(=O)NC1=O)Nc1ccccc1	SKKanGAS inh inconclusive
CC(=O)OC[C@]12CC[C@H]3[C@@](C)(CC[C@H]4C(C)(C)CCC[C@]34C)[C@@H]1C[C@H](C1=CC(=O)O[C@@H]1OC(C)=O)O2	none (no result: SKKanGAS inh)
Cc1ccc(/C=C2\CCC3=C2OC(N)=C(C#N)C3c2ccc(C)cc2)cc1 (configuration not stated)	tim10-1 inh 46.5 | tim10-1 confirm 34.3
Cc1ccccc1/C=C/C(=O)c1ccc([N+](=O)[O-])o1	SKKanGAS inh 62, tim10-1 inh 67 | tim10-1 confirm 71
Cc1ccc(S(=O)(=O)Nc2c(NC3CCCCC3)c3ccccc3oc2=O)c(C)c1	none
Cc1cccn2c(=O)c3cc(C(=O)NCCN4CCOCC4)c(=N)n(Cc4ccc(F)cc4)c3nc12	none
O=C(/C=C/c1cccs1)c1cc(Br)ccc1OC(=O)N1CCOCC1	tim10-1 inh 55.7 | tim10-1 confirm 43.2
COc1ccc(N2CCN(C(=O)COC(=O)CCc3ccccc3OC)CC2)cc1	none
CCC(C)Sc1ccc([C@@H]2[C@H]3C(=O)N(CC)C(=O)[C@H]3[C@]3(C(=O)OC)CCCCN23)cc1 (some centres not stated)	none (no result: SKKanGAS inh)
CC(=O)Nc1sc(N)nc1-c1ccccc1	none
CC1Cc2ccccc2N1C(=O)CN1CCN(S(=O)(=O)c2cccs2)CC1 (configuration not stated)	tim10-1 inh 48 (no result: SKKanGAS inh) | tim10-1 confirm inactive
COc1ccc(CNC(=S)N/N=C/c2ccncc2)cc1	none
O=C1S/C(=C/c2ccc(N3CCOCC3)o2)C(=O)N1Cc1c(F)cccc1Cl	tim10-1 inh 59 | tim10-1 confirm 58
COC(=O)c1cc(Cl)cc(Cl)c1OS(=O)(=O)N(C)C	tim10-1 inh 41 | tim10-1 confirm inactive
COc1ccc(N(CC(=O)NC2CCCCCC2)S(=O)(=O)c2ccccc2)cc1Cl	none
COc1cc(/C=N/NC(=O)c2nnn(-c3nonc3N)c2C(C)C)ccc1OCc1ccc(F)cc1	SKKanGAS inh 58, tim10-1 inh 43 | tim10-1 confirm inactive
COc1c(OC(C)=O)ccc(/C=C/c2ccc3cccc(OC)c3n2)c1[N+](=O)[O-]	tim10-1 inh 41 | tim10-1 confirm inactive
COc1ccccc1C(=O)Nc1ccc(S(=O)(=O)N2CCCC2)cc1	none
CCOC(=O)c1c(C)[nH]c(C(=O)OCC(=O)Nc2sccc2C(N)=O)c1C	none
N=c1oc2cc(O)ccc2cc1C(=O)Nc1ccc(Cl)cc1	tim10-1 inh 44 | tim10-1 confirm inactive
Cc1[nH]n(-c2ccccc2)c(=O)c1N=Nc1c(O)cc(S(=O)(=O)N(C)C)c2ccccc12	SKKanGAS inh 85, tim10-1 inh 43 | tim10-1 confirm inactive
CCOc1ncccc1C(=O)Nc1cccc(S(=O)(=O)N2CCOCC2)c1	none (no result: SKKanGAS inh)

Source: PubChem (several laboratories)
